Drawing on PubChem BioAssay (EPA / NIEHS), this text covers outcome and AC50 for eight molecules.

Assay [1] addresses human RAR-related Orphan Receptor beta (RORb), RORB (gene 6096) (UniProt Q92753). As to the kind of experiment: ATG_RORb_TRANS: Attagene TRANS-FACTORIAL HepG2 Assay for human RAR-related Orphan Receptor beta (RORb) (AID 2283010; active = hit-call score of the fitted dose curve at least 0.9, where 1 is the maximum). In a few lines: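 HepG2 cells were transiently transfected with multiplexed GAL4-UAS reporter units expressing chimeric nuclear receptor–GAL4 proteins, then dosed for 24 h. Reporter mRNA was quantified by RT-PCR with fluorescent labelling and capillary electrophoresis; gain of signal was fitted relative to DMSO.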

Assay [2] deals with Retinoic acid receptor RXR-alpha (Homo sapiens) (UniProt P19793). As to the kind of experiment: ATG_RXRa_TRANS: Attagene TRANS-FACTORIAL HepG2 Assay for human Retinoid X Receptor alpha (RXRa) (AID 2283012; active = hit-call score of the fitted dose curve at least 0.9, where 1 is the maximum). In a few lines:
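HepG2 cells transiently transfected with multiplexed GAL4-UAS reporter units and chimeric NR-GAL4 fusions, dosed 24 h. Reporter mRNA measured by RT-PCR, FAM labelling, HpaI digestion and capillary electrophoresis; gain-of-signal fitted relative to DMSO baseline.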

Assay [3] concerns the target human Vitamin D Receptor (VDR), VDR (gene 7421) (UniProt P11473). As to the kind of experiment: ATG_VDR_TRANS: Attagene TRANS-FACTORIAL HepG2 Assay for human Vitamin D Receptor (VDR) (AID 2283022; active = hit-call score of the fitted dose curve at least 0.9, where 1 is the maximum). The gist of the method: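 HepG2 cells were transiently transfected with multiple GAL4-UAS reporter units, so signal reflects exogenous chimeric receptor-Gal4 activity. After 24 h compound exposure, reporter mRNA was measured by RT-PCR, fluorescent labelling and capillary electrophoresis, fitted for gain of signal versus DMSO.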

The target of assay [4] is human RAR-related Orphan Receptor gamma (RORg), RORC (gene 6097) (UniProt P51449). As to the kind of experiment: ATG_RORg_TRANS: Attagene TRANS-FACTORIAL HepG2 Assay for human RAR-related Orphan Receptor gamma (RORg) (AID 2283011; active = hit-call score of the fitted dose curve at least 0.9, where 1 is the maximum). The gist of the method:
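Readout: reporter transcript induction (RT-PCR, fluorescent primer extension, capillary electrophoresis) after 24 h compound exposure of transiently transfected HepG2 cells carrying a RORg-Gal4 chimera and GAL4-UAS reporters; DMSO served as baseline, with increasing signal fitted.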

Assay [5] deals with human Retinoid X Receptor beta (RXRb), RXRB (gene 6257) (UniProt P28702). As to the kind of experiment: ATG_RXRb_TRANS: Attagene TRANS-FACTORIAL HepG2 Assay for human Retinoid X Receptor beta (RXRb) (AID 2283013; active = hit-call score of the fitted dose curve at least 0.9, where 1 is the maximum). The gist of the method:
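HepG2 cells transiently transfected with multiplexed reporter units driven by GAL4-UAS and exogenous chimeric NR-Gal4 proteins; treated 24 h. Reporter mRNA measured by RT-PCR, 6-FAM labelling and capillary electrophoresis; gain-of-signal fitted versus DMSO baseline.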

For assay [6], the target named is human Thyroid Receptor alpha (THRa1), THRA (gene 7067) (UniProt P10827). As to the kind of experiment: ATG_THRa1_TRANS: Attagene TRANS-FACTORIAL HepG2 Assay for human Thyroid Receptor alpha (THRa1) (AID 2283014; active = hit-call score of the fitted dose curve at least 0.9, where 1 is the maximum). The gist of the method: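 HepG2 cells transiently transfected with multiplexed GAL4-UAS reporter units for exogenous chimeric THRa1-Gal4; reporter mRNA measured 24 h after dosing by RT-PCR, 6-FAM labelling, HpaI digestion and capillary electrophoresis. Gain-of-signal fitted versus DMSO baseline.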

Read-out in assay [7]: E-selectin (Homo sapiens) (UniProt P16581)
As to the kind of experiment: BSK_3C_Eselectin: BioMAP Diversity Plus: 3C Assay for Eselectin Biomarker Activity (AID 2283015). To be noted: primary human endothelial cells (HUVEC); actives raise or lower the signal. The gist of the method: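 Primary human umbilical vein endothelial cells (3C system) were dosed with chemical and cell-surface E-selectin measured by ELISA 24 h later. Bidirectional curve fitting used DMSO as negative control and baseline.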

Read-out in assay [8]: Interleukin-1 alpha (IL1a), IL1A (gene 3552)
As to the kind of experiment: BSK_BE3C_IL1a: BioMAP Diversity Plus: BE3C Assay for Interleukin-1 alpha (IL1a) Biomarker Activity (AID 2283016). To be noted: primary human bronchial epithelial cells; actives raise or lower the signal. The gist of the method: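 Human primary bronchial epithelial cells (BE3C system) were dosed with compound and IL-1a measured by ELISA 24 h later. Activity was fitted bidirectionally against DMSO baseline; cytotoxicity was tracked in parallel cultures by SRB total-protein staining.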

Read-out in assay [9]: Monocyte Chemoattractant Protein-1 (MCP1), CCL2 (gene 6347)
As to the kind of experiment: BSK_3C_MCP1: BioMAP Diversity Plus: 3C Assay for Monocyte Chemoattractant Protein-1 (MCP1) Biomarker Activity (AID 2283017). To be noted: primary human endothelial cells (HUVEC); actives raise or lower the signal. The gist of the method:
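Primary human umbilical vein endothelial cells (3C system) were exposed to test chemical for 24 h, after which MCP-1 was quantified by ELISA. Activity was fitted bidirectionally against DMSO as negative control and baseline.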

Read-out in assay [10]: Monocyte Chemoattractant Protein-1 (MCP1), CCL2 (gene 6347)
As to the kind of experiment: BSK_4H_MCP1: BioMAP Diversity Plus: 4H Assay for Monocyte Chemoattractant Protein-1 (MCP1) Biomarker Activity (AID 2283018). Particulars: primary human endothelial cells (HUVEC); actives raise or lower the signal. In a few lines:
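Human umbilical vein endothelial cells (4H system) dosed with chemical; MCP-1 measured by ELISA 24 h after dosing. Bidirectional curve fitting against DMSO negative control as baseline; parallel SRB total-protein staining tracks overt cytotoxicity.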

Read-out in assay [11]: Human Leukocyte Antigen - DR isotype (HLADR), HLA-DRA (gene 3122)
As to the kind of experiment: BSK_3C_HLADR: BioMAP Diversity Plus: 3C Assay for Human Leukocyte Antigen - DR isotype (HLADR) Biomarker Activity (AID 2283019). To be noted: primary human endothelial cells (HUVEC); actives raise or lower the signal. The gist of the method:
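Primary human umbilical vein endothelial cells (3C system) were dosed with compound and cell-surface HLA-DR was quantified by ELISA at 24 h. Activity was fitted bidirectionally against DMSO as negative control and baseline.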

Read-out in assay [12]: Interleukin-8 (IL8), CXCL8 (gene 3576)
As to the kind of experiment: BSK_3C_IL8: BioMAP Diversity Plus: 3C Assay for Interleukin-8 (IL8) Biomarker Activity (AID 2283020). Particulars: primary human endothelial cells (HUVEC); actives raise or lower the signal. In a few lines: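 Primary human umbilical vein endothelial cells (3C system) were exposed to test chemical for 24 h, then IL-8 was quantified by ELISA. Responses were fitted bidirectionally against DMSO vehicle as baseline.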

A short description of assay [13]: BSK_3C_SRB: Viability Assessment in the BioMAP Diversity Plus: 3C Assay (AID 2283023).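 Note: fitted both ways against DMSO so a hit may be signal rise or drop.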 To be noted: primary human endothelial cells (HUVEC). The gist of the method:
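Primary human umbilical vein endothelial cells in the 3C system were read 24 h after compound dosing. Total protein was stained with 0.1% sulforhodamine B after 10% TCA fixation and read at 560 nm, with bidirectional fitting against DMSO as baseline.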

Read-out in assay [14]: Matrix Metallopeptidase 1 (MMP1), MMP1 (gene 4312)
As to the kind of experiment: BSK_BE3C_MMP1: BioMAP Diversity Plus: BE3C Assay for Matrix Metallopeptidase 1 (MMP1) Biomarker Activity (AID 2283024). Particulars: primary human bronchial epithelial cells; actives raise or lower the signal. The gist of the method: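 Primary human bronchial epithelial cells were dosed with test chemicals, and MMP1 levels were measured by ELISA 24 h later. Data were fitted bidirectionally against DMSO as the negative control and activity baseline.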

Read-out in assay [15]: Pselectin, SELP (gene 6403)
As to the kind of experiment: BSK_4H_Pselectin: BioMAP Diversity Plus: 4H Assay for Pselectin Biomarker Activity (AID 2283026). To be noted: primary human endothelial cells (HUVEC); actives raise or lower the signal. The gist of the method:
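Primary human umbilical vein endothelial cells were exposed to test chemical for 24 h, then cell-surface P-selectin was quantified by ELISA. Activity was fitted bidirectionally against DMSO as negative control and baseline.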

A short description of assay [16]: BSK_4H_SRB: Viability Assessment in the BioMAP Diversity Plus: 4H Assay (AID 2283027).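 Note: cells exposed to compound for 24 h before staining; curves fitted both ways versus DMSO so AC50 may be loss or gain.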 Particulars: primary human endothelial cells (HUVEC). In a few lines:
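Human umbilical vein endothelial cells were dosed with chemical and, after 24 h, fixed with 10% TCA, stained with 0.1% sulforhodamine B, and read at 560 nm to give total protein as a cytotoxicity measure. Bidirectional fitting relative to DMSO control.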

Read-out in assay [17]: Thrombomodulin, THBD (gene 7056)
As to the kind of experiment: BSK_3C_Thrombomodulin: BioMAP Diversity Plus: 3C Assay for Thrombomodulin Biomarker Activity (AID 2283029). Particulars: primary human endothelial cells (HUVEC); actives raise or lower the signal. In a few lines:
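Primary human umbilical vein endothelial cells (3C system) were exposed to chemical for 24 h, then thrombomodulin levels were measured by ELISA. Activity was fitted bidirectionally against the DMSO negative control as baseline.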

Read-out in assay [18]: Urokinase-type plasminogen activator receptor (uPAR), PLAUR (gene 5329)
As to the kind of experiment: BSK_4H_uPAR: BioMAP Diversity Plus: 4H Assay for Urokinase-type plasminogen activator receptor (uPAR) Biomarker Activity (AID 2283030). To be noted: primary human endothelial cells (HUVEC); actives raise or lower the signal. The gist of the method:
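Primary human umbilical vein endothelial cells were exposed to chemical for 24 h before cell-surface uPAR was quantified by ELISA. Activity was fitted bidirectionally against the DMSO negative control baseline.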

A short description of assay [19]: BSK_BE3C_SRB: Viability Assessment in the BioMAP Diversity Plus: BE3C Assay (AID 2283028). To be noted: primary human bronchial epithelial cells. In a few lines: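 Human primary bronchial epithelial cells were exposed to test chemicals for 24 h. Total protein in parallel cultures was then measured by staining with 0.1% sulforhodamine B after 10% TCA fixation, with absorbance read at 560 nm. Activity was fitted bidirectionally against DMSO.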

“And” between values parts separate entries of the source, which are not always exact repeats. Equal entries are not always repeated. Inconclusive results are not listed. The source made the active and inactive calls. Rule for the calls, unless noted: active = hit-call score of the fitted dose curve at least 0.9, where 1 is the maximum; inactive = score below 0.9.

human Vitamin D Receptor (VDR), VDR (gene 7421), sequence (P11473 whole entry, looked up, the tested form may be a part): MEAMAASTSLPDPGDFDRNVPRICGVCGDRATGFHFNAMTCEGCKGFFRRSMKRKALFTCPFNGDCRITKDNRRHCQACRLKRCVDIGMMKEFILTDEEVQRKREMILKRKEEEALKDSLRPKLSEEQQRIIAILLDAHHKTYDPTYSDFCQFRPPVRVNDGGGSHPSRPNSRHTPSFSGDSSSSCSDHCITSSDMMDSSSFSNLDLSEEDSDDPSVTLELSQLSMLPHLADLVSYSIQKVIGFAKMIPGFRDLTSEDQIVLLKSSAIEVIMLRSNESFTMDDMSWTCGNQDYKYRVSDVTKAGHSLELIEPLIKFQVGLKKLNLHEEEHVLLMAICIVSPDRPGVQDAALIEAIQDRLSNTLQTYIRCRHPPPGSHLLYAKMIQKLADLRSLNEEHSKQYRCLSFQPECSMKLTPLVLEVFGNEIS
human Thyroid Receptor alpha (THRa1), THRA (gene 7067), sequence (P10827 whole entry, looked up, the tested form may be a part): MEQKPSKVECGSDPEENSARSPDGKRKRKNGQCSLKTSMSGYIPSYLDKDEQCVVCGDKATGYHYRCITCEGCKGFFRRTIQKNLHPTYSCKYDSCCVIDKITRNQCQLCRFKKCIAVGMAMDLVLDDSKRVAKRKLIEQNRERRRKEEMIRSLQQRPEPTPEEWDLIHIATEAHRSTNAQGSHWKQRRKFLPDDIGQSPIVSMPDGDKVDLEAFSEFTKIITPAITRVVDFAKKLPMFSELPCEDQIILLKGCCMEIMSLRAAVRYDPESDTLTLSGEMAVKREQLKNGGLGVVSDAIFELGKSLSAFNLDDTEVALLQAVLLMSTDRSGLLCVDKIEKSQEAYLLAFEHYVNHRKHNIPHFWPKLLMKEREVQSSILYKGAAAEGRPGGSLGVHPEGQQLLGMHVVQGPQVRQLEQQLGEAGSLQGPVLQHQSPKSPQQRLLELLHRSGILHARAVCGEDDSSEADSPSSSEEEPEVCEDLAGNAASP
human RAR-related Orphan Receptor gamma (RORg), RORC (gene 6097), sequence (P51449 whole entry, looked up, the tested form may be a part): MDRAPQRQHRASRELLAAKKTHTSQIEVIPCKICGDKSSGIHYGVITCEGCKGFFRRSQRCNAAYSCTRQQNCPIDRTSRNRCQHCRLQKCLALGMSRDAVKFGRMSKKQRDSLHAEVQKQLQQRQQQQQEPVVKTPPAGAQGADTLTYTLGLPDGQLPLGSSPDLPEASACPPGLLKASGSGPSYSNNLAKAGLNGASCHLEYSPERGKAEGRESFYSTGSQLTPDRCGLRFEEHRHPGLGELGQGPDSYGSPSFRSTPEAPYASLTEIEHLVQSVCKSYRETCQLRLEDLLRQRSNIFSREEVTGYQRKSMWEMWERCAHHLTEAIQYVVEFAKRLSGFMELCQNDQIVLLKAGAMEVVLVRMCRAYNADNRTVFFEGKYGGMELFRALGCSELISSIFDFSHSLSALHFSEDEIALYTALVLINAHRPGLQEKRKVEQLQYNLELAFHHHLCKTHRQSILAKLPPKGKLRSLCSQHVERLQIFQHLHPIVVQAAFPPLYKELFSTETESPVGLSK
E-selectin (Homo sapiens), sequence (P16581 whole entry, looked up): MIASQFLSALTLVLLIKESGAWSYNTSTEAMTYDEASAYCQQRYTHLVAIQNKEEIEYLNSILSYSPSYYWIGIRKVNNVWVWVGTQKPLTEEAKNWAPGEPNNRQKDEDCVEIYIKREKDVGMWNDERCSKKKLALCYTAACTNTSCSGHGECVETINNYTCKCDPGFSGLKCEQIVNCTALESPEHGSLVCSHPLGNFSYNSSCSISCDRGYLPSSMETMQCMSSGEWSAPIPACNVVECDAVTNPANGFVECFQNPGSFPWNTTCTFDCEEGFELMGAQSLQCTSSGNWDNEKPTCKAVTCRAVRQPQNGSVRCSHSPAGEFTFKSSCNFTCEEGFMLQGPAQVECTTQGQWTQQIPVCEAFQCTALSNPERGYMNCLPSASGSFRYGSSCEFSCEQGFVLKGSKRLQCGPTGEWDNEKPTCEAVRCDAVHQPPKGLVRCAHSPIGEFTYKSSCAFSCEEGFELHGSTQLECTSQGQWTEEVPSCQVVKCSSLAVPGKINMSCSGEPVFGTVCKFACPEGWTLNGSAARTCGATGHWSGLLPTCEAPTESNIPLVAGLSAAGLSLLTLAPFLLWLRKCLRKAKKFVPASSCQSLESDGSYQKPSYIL
Retinoic acid receptor RXR-alpha (Homo sapiens), sequence (P19793 whole entry, looked up, the tested form may be a part): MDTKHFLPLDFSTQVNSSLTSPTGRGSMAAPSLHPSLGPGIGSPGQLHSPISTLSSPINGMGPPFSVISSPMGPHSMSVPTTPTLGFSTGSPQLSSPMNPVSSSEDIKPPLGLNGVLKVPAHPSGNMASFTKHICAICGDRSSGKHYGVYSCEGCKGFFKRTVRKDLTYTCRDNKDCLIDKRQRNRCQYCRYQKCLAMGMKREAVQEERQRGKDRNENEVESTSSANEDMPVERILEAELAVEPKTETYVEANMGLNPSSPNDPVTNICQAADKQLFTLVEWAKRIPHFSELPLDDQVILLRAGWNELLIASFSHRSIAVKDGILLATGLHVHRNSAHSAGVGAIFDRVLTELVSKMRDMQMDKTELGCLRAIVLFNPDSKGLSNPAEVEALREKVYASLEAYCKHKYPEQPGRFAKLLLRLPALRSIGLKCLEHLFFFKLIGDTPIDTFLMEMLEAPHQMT
human Retinoid X Receptor beta (RXRb), RXRB (gene 6257), sequence (P28702 whole entry, looked up, the tested form may be a part): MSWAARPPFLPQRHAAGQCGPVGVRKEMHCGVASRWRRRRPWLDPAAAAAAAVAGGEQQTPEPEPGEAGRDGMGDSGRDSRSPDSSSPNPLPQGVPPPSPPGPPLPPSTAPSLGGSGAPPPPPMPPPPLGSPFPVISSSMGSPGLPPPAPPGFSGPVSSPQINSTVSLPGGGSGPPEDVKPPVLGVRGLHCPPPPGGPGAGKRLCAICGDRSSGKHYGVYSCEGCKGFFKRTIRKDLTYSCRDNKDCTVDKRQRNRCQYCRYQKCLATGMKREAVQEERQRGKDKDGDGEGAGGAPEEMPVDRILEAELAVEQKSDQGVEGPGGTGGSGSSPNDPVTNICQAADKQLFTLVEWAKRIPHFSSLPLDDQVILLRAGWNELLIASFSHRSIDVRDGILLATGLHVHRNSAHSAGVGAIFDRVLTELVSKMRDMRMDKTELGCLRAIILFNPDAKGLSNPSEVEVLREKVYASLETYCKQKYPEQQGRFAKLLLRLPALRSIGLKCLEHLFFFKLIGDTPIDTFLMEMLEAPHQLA
human RAR-related Orphan Receptor beta (RORb), RORB (gene 6096), sequence (Q92753 whole entry, looked up, the tested form may be a part): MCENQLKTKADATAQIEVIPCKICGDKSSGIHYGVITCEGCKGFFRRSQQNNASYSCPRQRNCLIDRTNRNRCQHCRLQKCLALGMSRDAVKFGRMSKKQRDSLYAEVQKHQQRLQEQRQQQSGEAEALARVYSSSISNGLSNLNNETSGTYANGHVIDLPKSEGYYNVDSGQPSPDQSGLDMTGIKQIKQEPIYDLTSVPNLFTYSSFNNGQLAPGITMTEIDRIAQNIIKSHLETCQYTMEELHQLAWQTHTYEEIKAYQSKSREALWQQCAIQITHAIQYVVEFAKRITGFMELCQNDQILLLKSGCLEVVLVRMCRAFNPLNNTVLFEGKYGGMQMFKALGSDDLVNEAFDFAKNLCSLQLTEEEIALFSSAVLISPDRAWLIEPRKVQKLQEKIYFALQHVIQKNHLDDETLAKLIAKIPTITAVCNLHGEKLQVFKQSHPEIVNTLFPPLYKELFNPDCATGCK

`CC(C)C(=O)OCc1ccccc1`: the molecule was classed as inactive in assay [1], in assay [2] and in [3].

In the case of `Cc1cccc(C)n1`, the outcome in assay [4], in assay [5], in assay [6] and in assay [3] was inactive.

With `OCCCC(F)(F)C(F)(F)C(F)(F)C(F)(F)C(F)(F)C(F)(F)C(F)(F)C(F)(F)F`, the AC50 in assay [2] is 23.8 µM (active); in assay [5], 2.86 µM (active); in [7], 27.4 µM (active) and 50.6 µM (active); in assay [8], 46.9 µM (active) and 39.5 µM (active); in assay [9], 20.8 µM (active) and 31.7 µM (active); in assay [10], 45.5 µM (active) and 46.7 µM (active). Besides, the AC50 was 19.4 µM (active) and 43.2 µM (active) in assay [11]; 19.6 µM (active) and 20.6 µM (active) in assay [12]; 10.5 µM (active) and 28.4 µM (active) in [13]; 7.11 µM (active) and 55.2 µM (active) in [14]; 32.3 µM (active) and 24.1 µM (active) in assay [15]; 11.1 µM (active) and 20.8 µM (active) in [16]. Moreover, the AC50 in assay [17] was 43.7 µM (active) and 56.3 µM (active); in assay [18] it was 31 µM (active) and 43.6 µM (active). Also, the call in [6] and in [3] was inactive.

As to `CCCC(=O)OCC(COC(=O)CCC)OC(=O)CCC`, the call in [4], in assay [2] and in assay [3] was inactive.

With `O=C1OC(=O)c2ccc3c4c(ccc1c24)C(=O)OC3=O`, the call in assay [4] and in [6] was inactive.

On to `O=C1c2c(O)ccc(Nc3ccc(CCO)cc3)c2C(=O)c2c([N+](=O)[O-])ccc(O)c21`, for which the call in [4], in assay [2], in [8], in assay [9], in assay [12] and in assay [13] was inactive. For the same molecule, in assay [19], the outcome was inactive. The AC50 in assay [6] was 30 µM (active); in assay [7] it was 4.35 µM (active); in assay [10] it was 30.4 µM (active); in assay [11], 10.6 µM (active); in assay [14], 2.47 µM (active); in assay [15], 20 µM (active). The AC50 in assay [16] is 31.3 µM (active); in assay [17], 10.7 µM (active); in assay [18] it was 31.1 µM (active).

On to `OCCCc1cccnc1`, for which the outcome in assay [4], in assay [5], in [6] and in assay [3] was inactive.

With `O=C1C=CC(=O)N1c1ccccc1`, the molecule was classed as inactive in [4], in assay [2], in assay [6] and in assay [3].
